# According to PubChem BioAssay (NCATS):
# Records with an inconclusive call do not appear. Where a call stands in place of a potency, no number is given. Active and inactive are the calls of the source. The call rests on the fitted dose curve; in most records, active means well fitted curve in the direction sought with a large enough effect; inconclusive means small, poorly fitted or top-dose-only effect, or another doubt; inactive means no such curve, though single readings can be large; an effect the other way counts as inactive or inconclusive.
# Columns and labels:
# [1] = qHTS of pediatric cancer cell lines to identify multiple opportunities for drug repurposing: Primary screen for LAN-5 cells (AID 1347100); further: potency means the concentration at half of the fitted maximal effect
# Outline: (§1)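 Viability after 48 h compound treatment at 37C, 500-1,000 cells/well, read as ATP luminescence with CellTiter-Glo. Primary screens used 11-point (MIPE, 0.78 nM-46 µM) or 8-point (NPC, 0.59 nM-46 µM) final concentrations; follow-up screens used 11-point dilutions.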
# [2] = qHTS of pediatric cancer cell lines to identify multiple opportunities for drug repurposing: Primary screen for Rh18 cells (AID 1347102); further: nearly all actives have a fitted effect of over 65% in size; further: potency means the concentration at half of the fitted maximal effect
# Outline: as §1
# [3] = qHTS of pediatric cancer cell lines to identify multiple opportunities for drug repurposing: Primary screen for OHS-50 cells (AID 1347103); further: nearly all actives have a fitted effect of over 40% in size; further: potency means the concentration at half of the fitted maximal effect
# Outline: (§2)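 Cells (500-1,000/well) rested 5 h, then received compounds for 48 h; metabolically active cells were measured by CellTiter-Glo luminescence. Final concentrations spanned up to 46 µM (MIPE, 11-point) or 0.59 nM-46 µM (NPC, 8-point) in primary screens, 11-point in follow-ups.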
# [4] = qHTS of pediatric cancer cell lines to identify multiple opportunities for drug repurposing: Primary screen for MG 63 (6-TG R) cells (AID 1347105); further: nearly all actives have a fitted effect of over 50% in size; further: potency means the concentration at half of the fitted maximal effect
# Outline: (§3)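 Readout: CellTiter-Glo luminescence, 48 h treatment. Controls DMSO (neutral) and bortezomib 2.3 µM final (positive). Potency and efficacy taken from primary-screen concentration-response curves.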
# [5] = qHTS of pediatric cancer cell lines to identify multiple opportunities for drug repurposing: Primary screen for control Hh wild type fibroblast cells (AID 1347106);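 further: series mostly up to about 46 µM; a drop in luminescence marks cytotoxicity and a rise apparent proliferation; nearly all actives have a fitted effect of over 55% in size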
# Outline: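 Cells (500-1,000/well) in growth media were settled 5 h at 37 degrees C, then given compounds for 48 h. Viability was read as CellTiter-Glo luminescence. Primary runs used MIPE at 11 points (0.78 nM-46 µM) and NPC at 8 points (0.59 nM-46 µM); follow-ups used 11 points.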
# [6] = qHTS of pediatric cancer cell lines to identify multiple opportunities for drug repurposing: Primary screen for Rh30 cells (AID 1347107); further: series mostly up to about 46 µM; nearly all actives have a fitted effect of over 75% in size
# Outline: as §1
# [7] = qHTS of pediatric cancer cell lines to identify multiple opportunities for drug repurposing: Primary screen for BT-12 cells (AID 1347101); further: nearly all actives have a fitted effect of over 25% in size; further: potency means the concentration at half of the fitted maximal effect
# Outline: as §2
# [8] = qHTS of pediatric cancer cell lines to identify multiple opportunities for drug repurposing: Primary screen for RD cells (AID 1347104); further: nearly all actives have a fitted effect of over 55% in size; further: potency means the concentration at half of the fitted maximal effect
# Outline: as §3
# [9] = qHTS of pediatric cancer cell lines to identify multiple opportunities for drug repurposing: Primary screen for NB1643 cells (AID 1347099); further: nearly all actives have a fitted effect of over 50% in size; further: potency means the concentration at half of the fitted maximal effect
# Outline: as §3
compound,measurement,setting,value
CC1C(=O)OC2C(O)C34C5CC(C(C)(C)C)C36C(OC(=O)C6O)OC4(C(=O)O5)C12O (stereo not drawn),Potency,[1],20.9 µM (active)
same,Potency,[2],inactive
same,Potency,[3],inactive
same,Potency,[4],inactive
same,Potency,[5],inactive
same,Potency,[6],inactive
CC[C@]1(O)C[C@H]2CN(CCC3=c4ccccc4=N[C]3[C@@](C(=O)OC)(c3cc4c(cc3OC)N(C)[C@H]3[C@@](O)(C(N)=O)[C@H](O)[C@]5(CC)C=CCN6CC[C@]43[C@@H]65)C2)C1,Potency,[1],0.0166 µM (active)
same,Potency,[7],0.122 µM (active)
same,Potency,[8],0.0332 µM (active)
same,Potency,[6],inactive
C=C1[C@H](n2cnc3c(=O)[nH]c(N)nc32)C[C@H](O)[C@H]1CO,Potency,[9],inactive
same,Potency,[5],inactive
same,Potency,[6],inactive
CN1CCN(c2cccc(Nc3nc4c(-c5ccc(S(C)(=O)=O)cc5)cccn4n3)c2)CC1,Potency,[1],13.2 µM (active)
same,Potency,[2],18.7 µM (active)
same,Potency,[3],7.69 µM (active)
same,Potency,[5],inactive
CCN(CCO)CCCOc1ccc2c(Nc3cc(CC(=O)Nc4cccc(F)c4)[nH]n3)ncnc2c1,Potency,[1],0.0372 µM (active)
same,Potency,[7],inactive
same,Potency,[2],inactive
same,Potency,[8],inactive
same,Potency,[4],inactive
same,Potency,[5],inactive
same,Potency,[6],inactive
Cc1ccc(S(=O)(=O)Nc2nc3ccccc3nc2Nc2ccc3nsnc3c2)cc1,Potency,[1],0.0323 µM (active)
same,Potency,[7],0.0668 µM (active)
same,Potency,[3],0.0421 µM (active)
same,Potency,[8],0.0512 µM (active)
same,Potency,[5],inactive
COc1cc(F)c(C(C)C)cc1-c1ccc(C(F)(F)F)cc1CN1C(=O)O[C@H](c2cc(C(F)(F)F)cc(C(F)(F)F)c2)[C@@H]1C,Potency,[1],18.7 µM (active)
same,Potency,[2],inactive
same,Potency,[8],inactive
same,Potency,[4],inactive
same,Potency,[5],inactive
same,Potency,[6],inactive
NCC1CCC(C(=O)O)CC1 (stereo not drawn),Potency,[1],inactive
same,Potency,[7],inactive
same,Potency,[2],inactive
same,Potency,[8],inactive
same,Potency,[4],inactive
same,Potency,[5],inactive
same,Potency,[6],inactive
FC(F)(F)c1ccc(C=Cc2nc(COc3ccc(CCCCn4ccnn4)cc3)co2)cc1,Potency,[1],0.0059 µM (active)
same,Potency,[7],0.0061 µM (active)
same,Potency,[3],0.0077 µM (active)
same,Potency,[8],0.0118 µM (active)
same,Potency,[5],inactive
NC[C@H]1O[C@H](O[C@@H]2[C@@H](O)[C@@H](O[C@H]3O[C@H](CO)[C@@H](O)[C@H](N)[C@@H]3O)[C@H](N)C[C@@H]2N)[C@H](O)[C@@H](O)[C@H]1O,Potency,[1],inactive
same,Potency,[2],inactive
same,Potency,[3],inactive
same,Potency,[8],inactive
same,Potency,[4],inactive
same,Potency,[5],inactive
same,Potency,[6],inactive
C[C@@H](O[C@H]1OCCN(Cc2n[nH]c(=O)[nH]2)[C@@H]1c1ccc(F)cc1)c1cc(C(F)(F)F)cc(C(F)(F)F)c1,Potency,[9],23.5 µM (active)
same,Potency,[4],23.5 µM (active)
same,Potency,[5],inactive
COc1cccc(OC)c1-c1cc(C(=O)NC2(C(=O)O)C3CC4CC(C3)CC2C4)nn1-c1ccnc2cc(Cl)ccc12 (stereo not drawn),Potency,[1],inactive
same,Potency,[7],inactive
same,Potency,[2],inactive
same,Potency,[8],inactive
same,Potency,[4],inactive
same,Potency,[6],inactive
CCOC(=O)[C@H](CCc1ccccc1)N[C@@H](C)C(=O)N1CCCC1C(=O)O (stereo partly drawn),Potency,[1],inactive
same,Potency,[7],inactive
same,Potency,[2],inactive
same,Potency,[3],inactive
same,Potency,[8],inactive
same,Potency,[4],inactive
same,Potency,[5],inactive
same,Potency,[6],inactive
N#CC(c1ccnc(NCCc2cccnc2)n1)c1nc2ccccc2s1 (stereo not drawn),Potency,[1],16.6 µM (active)
same,Potency,[7],21.7 µM (active)
same,Potency,[3],19.3 µM (active)
same,Potency,[8],23.5 µM (active)
same,Potency,[5],inactive
COc1c(C)c2c(c(O)c1CC=C(C)CCC(=O)O)C(=O)OC2,Potency,[1],3.32 µM (active)
same,Potency,[5],inactive
same,Potency,[6],inactive
COc1ccc2c(c1)c(C1=C(c3c[nH]c4ccccc34)C(=O)NC1=O)cn2CCCN(C)C,Potency,[4],inactive
same,Potency,[5],inactive
CN(C)c1ccc(-c2nc3ncc(Cl)c(N4CCN(CC(=O)Nc5nccs5)CC4)c3[nH]2)cc1,Potency,[7],inactive
same,Potency,[4],inactive
same,Potency,[5],inactive
COc1cc(CNC(=O)CCCCC=CC(C)C)ccc1O,Potency,[7],inactive
same,Potency,[2],inactive
same,Potency,[8],inactive
same,Potency,[4],inactive
same,Potency,[5],inactive
same,Potency,[6],inactive
CN1CC(=O)N2C(Cc3c([nH]c4ccccc34)[C@H]2c2ccc3c(c2)OCO3)C1=O (stereo partly drawn),Potency,[7],inactive
same,Potency,[8],inactive
same,Potency,[5],inactive
same,Potency,[6],inactive
CN(C)c1ccccc1CN1CCCN(Cc2ccccc2N(C)C)C1c1ccncc1,Potency,[3],27.3 µM (active)
same,Potency,[8],26.4 µM (active)
same,Potency,[4],inactive
same,Potency,[5],inactive
same,Potency,[6],inactive
Cc1cnc(CNC(=O)c2c(=O)c3ccc(N4CCCN(C)CC4)nc3n3c2sc2ccccc23)cn1,Potency,[3],inactive
same,Potency,[8],inactive
same,Potency,[5],inactive
COc1ccc2cc1Oc1ccc(cc1)C[C@H]1c3cc(c(OC)cc3CCN1C)Oc1c(OC)c(OC)cc3c1[C@H](C2)N(C)CC3,Potency,[2],inactive
same,Potency,[3],17.2 µM (active)
same,Potency,[5],inactive
CCCCCCCCCCCCCC(=O)N[C@H](CO)[C@H](O)c1ccc([N+](=O)[O-])cc1,Potency,[7],24.3 µM (active)
same,Potency,[3],inactive
same,Potency,[5],inactive
same,Potency,[6],inactive
CCC(C)SSc1ncc[nH]1 (stereo not drawn),Potency,[1],14.8 µM (active)
same,Potency,[3],15.3 µM (active)
same,Potency,[8],26.4 µM (active)
same,Potency,[4],23.5 µM (active)
same,Potency,[5],inactive
same,Potency,[6],inactive
C=CCc1cccc(C=NNC(=O)CN2CCN(Cc3ccccc3)CC2)c1O,Potency,[7],24.3 µM (active)
same,Potency,[3],7.69 µM (active)
same,Potency,[8],16.6 µM (active)
same,Potency,[4],18.7 µM (active)
same,Potency,[5],inactive
O=C(CCCN1CCN(c2ccc(F)cc2)CC1)NC1c2ccccc2CSc2ccccc21 (stereo not drawn),Potency,[3],8.63 µM (active)
same,Potency,[5],inactive
Cc1ccc2c(c1)C(=O)[C@]1(O)CCN(c3ccccc3)C1=N2,Potency,[5],inactive
same,Potency,[6],inactive
CC=C(C(=CC)c1ccc(O)cc1)c1ccc(O)cc1,Potency,[3],27.3 µM (active)
same,Potency,[4],18.7 µM (active)
same,Potency,[6],inactive
CC1=C(C(=O)Nc2cc3cn[nH]c3cc2F)C(c2ccc(C(F)(F)F)cc2)CC(=O)N1 (stereo not drawn),Potency,[7],inactive
same,Potency,[2],inactive
same,Potency,[3],inactive
same,Potency,[8],inactive
same,Potency,[5],inactive
same,Potency,[6],inactive
CCn1c(-c2nonc2N)nc2cncc(CNC3CCNCC3)c21,Potency,[1],20.9 µM (active)
same,Potency,[3],inactive
same,Potency,[5],inactive
CC(C)CNc1ccnc(NCc2csc(-c3ccccc3)n2)n1,Potency,[7],6.85 µM (active)
same,Potency,[3],6.11 µM (active)
same,Potency,[8],29.6 µM (active)
same,Potency,[5],inactive
same,Potency,[6],inactive
CO[C@H]1/C=C\O[C@@]2(C)Oc3c(C)c(O)c4c(O)c(c5c(nc6cc(C)ccn65)c4c3C2=O)NC(=O)C(C)=CC=C[C@H](C)[C@H](O)[C@@H](C)[C@@H](O)[C@@H](C)[C@H](OC(C)=O)[C@H]1C,Potency,[8],inactive
same,Potency,[4],inactive
same,Potency,[5],inactive
COc1ccc(CCN(C)CCCOc2ccc(S(=O)(=O)c3[nH]c4ccccc4c3C(C)C)cc2)cc1OC,Potency,[1],23.5 µM (active)
same,Potency,[4],inactive
same,Potency,[5],inactive
same,Potency,[6],inactive
CNc1nc(-c2ccc3c(N)n[nH]c3c2)cc(N2C[C@@H](C(=O)NC3CCCCC3)CC[C@@H]2C)n1,Potency,[1],26.4 µM (active)
same,Potency,[3],0.273 µM (active)
same,Potency,[8],20.9 µM (active)
same,Potency,[4],3.72 µM (active)
same,Potency,[5],inactive
same,Potency,[6],inactive
C[C@]12CC[C@@H]3c4ccc(O)cc4CC[C@H]3[C@H]1[C@@H](O)[C@@H](O)[C@H]2O,Potency,[2],inactive
same,Potency,[6],inactive
Clc1ccc(C2(c3ccc(-c4cn[nH]c4)cc3)CCNCC2)cc1,Potency,[8],26.4 µM (active)
same,Potency,[4],5.9 µM (active)
same,Potency,[5],inactive
N#Cc1ccc(Oc2ccc3c(c2)COB3O)cc1,Potency,[2],inactive
same,Potency,[8],inactive
same,Potency,[4],inactive
same,Potency,[5],inactive
same,Potency,[6],inactive
CN(C(Cc1ccc(OS(=O)(=O)c2cccc3cnccc23)cc1)C(=O)N1CCN(c2ccccc2)CC1)S(=O)(=O)c1cccc2cnccc12 (stereo not drawn),Potency,[3],13.7 µM (active)
same,Potency,[4],14.8 µM (active)
same,Potency,[6],inactive
Cc1ccc(C2=Nc3ccc(Cl)cc3OC2)cc1,Potency,[3],inactive
same,Potency,[4],inactive
same,Potency,[5],inactive
C#C[C@]1(O)CC[C@H]2[C@H]3CCc4cc(OC)ccc4[C@H]3CC[C@@]21C,Potency,[2],inactive
same,Potency,[5],inactive
same,Potency,[6],inactive
CCNC(=O)CCCC=CC[C@@H]1[C@H](C=CC(O)CCc2ccccc2)[C@@H](O)C[C@@H]1O (stereo partly drawn),Potency,[2],inactive
same,Potency,[3],inactive
same,Potency,[8],inactive
same,Potency,[4],inactive
same,Potency,[5],inactive
same,Potency,[6],inactive
CCOC(=O)c1c(CSc2ccccc2)n(C)c2cc(Br)c(O)c(CN(C)C)c12,Potency,[3],27.3 µM (active)
same,Potency,[4],inactive
same,Potency,[5],inactive
CCC(=O)N1CCN(c2ccc(-n3c(=O)ccc4cnc5ccc(-c6cnc7ccccc7c6)cc5c43)cc2C(F)(F)F)CC1,Potency,[1],inactive
same,Potency,[3],0.0432 µM (active)
same,Potency,[6],inactive
O=C(Nc1cccc(Cl)c1)Nc1ncc(CCNc2ncnc3ccsc23)s1,Potency,[1],0.132 µM (active)
same,Potency,[3],7.69 µM (active)
same,Potency,[5],inactive
COc1c(C)c2c(c(O)c1CC=C(C)CCC(=O)OCCN1CCOCC1)C(=O)OC2,Potency,[7],1.93 µM (active)
same,Potency,[6],inactive
CC(C)(O)CC(=O)NCCn1ccc2ncnc(Nc3ccc(Oc4cccc(C(F)(F)F)c4)c(Cl)c3)c21,Potency,[3],30.6 µM (active)
same,Potency,[8],18.7 µM (active)
same,Potency,[5],inactive
Cc1csc(-c2nnc(Nc3ccc(Oc4ncccc4-c4ccnc(N)n4)cc3)c3ccccc23)c1,Potency,[1],0.001 µM (active)
same,Potency,[4],inactive
same,Potency,[5],inactive
same,Potency,[6],inactive
COC1CCC(C(=O)c2ccc3nc4c(cc3c2)CCCO4)CC1 (stereo not drawn),Potency,[7],1.93 µM (active)
same,Potency,[2],inactive
same,Potency,[3],12.2 µM (active)
same,Potency,[8],26.4 µM (active)
O=C(Nc1cccc(C(F)(F)F)c1)Nc1cc(S(=O)(=O)NC2CC2)ccc1-c1ccsc1,Potency,[2],inactive
same,Potency,[8],29.6 µM (active)
Cc1cc(C(C)Nc2ccccc2)c2nc(N3CCOCC3)cc(=O)n2c1 (stereo not drawn),Potency,[3],24.3 µM (active)
same,Potency,[5],inactive
COc1cc2ncn(-c3cc(OCc4ccccc4S(C)(=O)=O)c(C#N)s3)c2cc1OC,Potency,[7],inactive
same,Potency,[2],inactive
same,Potency,[4],inactive
